Active and inactive are the calls of the source.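 The calls were made as follows, unless noted: active = mean inhibition over 43.08%, the solvent-only control mean plus 3 SD; inactive = the rest.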
Columns and labels:
[1] = biological target: Nuclear receptor coactivator 3 (Homo sapiens) (UniProt Q9Y6Q9); assay: SRC3 coactivator transcriptional activity inhibitors, confirmation, cell-based, luminescence, quadruplicate (AID 588792); details: HEK293 GAL4-SRC3 luciferase reporter, at 3.6 µM, hits give high values;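 also: 0% = DMSO treated cells and 100% = gossypol at 36 µM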
[2] = tested on: transactivating tegument protein VP16 (Human herpesvirus 1), Gal4-VP16 luciferase reporter; assay: VP16 transactivation inhibitors, counter-screen for SRC3 inhibitor project, cell-based, luminescence, high throughput (AID 588794; in the data active = inhibition above about 30%); details: mammalian cells, VP16-driven luciferase reporter luminescence; at 3.6 µM; hits give high values

Sequence of Nuclear receptor coactivator 3 (Homo sapiens) (Q9Y6Q9 whole entry, looked up, the tested form may be a part): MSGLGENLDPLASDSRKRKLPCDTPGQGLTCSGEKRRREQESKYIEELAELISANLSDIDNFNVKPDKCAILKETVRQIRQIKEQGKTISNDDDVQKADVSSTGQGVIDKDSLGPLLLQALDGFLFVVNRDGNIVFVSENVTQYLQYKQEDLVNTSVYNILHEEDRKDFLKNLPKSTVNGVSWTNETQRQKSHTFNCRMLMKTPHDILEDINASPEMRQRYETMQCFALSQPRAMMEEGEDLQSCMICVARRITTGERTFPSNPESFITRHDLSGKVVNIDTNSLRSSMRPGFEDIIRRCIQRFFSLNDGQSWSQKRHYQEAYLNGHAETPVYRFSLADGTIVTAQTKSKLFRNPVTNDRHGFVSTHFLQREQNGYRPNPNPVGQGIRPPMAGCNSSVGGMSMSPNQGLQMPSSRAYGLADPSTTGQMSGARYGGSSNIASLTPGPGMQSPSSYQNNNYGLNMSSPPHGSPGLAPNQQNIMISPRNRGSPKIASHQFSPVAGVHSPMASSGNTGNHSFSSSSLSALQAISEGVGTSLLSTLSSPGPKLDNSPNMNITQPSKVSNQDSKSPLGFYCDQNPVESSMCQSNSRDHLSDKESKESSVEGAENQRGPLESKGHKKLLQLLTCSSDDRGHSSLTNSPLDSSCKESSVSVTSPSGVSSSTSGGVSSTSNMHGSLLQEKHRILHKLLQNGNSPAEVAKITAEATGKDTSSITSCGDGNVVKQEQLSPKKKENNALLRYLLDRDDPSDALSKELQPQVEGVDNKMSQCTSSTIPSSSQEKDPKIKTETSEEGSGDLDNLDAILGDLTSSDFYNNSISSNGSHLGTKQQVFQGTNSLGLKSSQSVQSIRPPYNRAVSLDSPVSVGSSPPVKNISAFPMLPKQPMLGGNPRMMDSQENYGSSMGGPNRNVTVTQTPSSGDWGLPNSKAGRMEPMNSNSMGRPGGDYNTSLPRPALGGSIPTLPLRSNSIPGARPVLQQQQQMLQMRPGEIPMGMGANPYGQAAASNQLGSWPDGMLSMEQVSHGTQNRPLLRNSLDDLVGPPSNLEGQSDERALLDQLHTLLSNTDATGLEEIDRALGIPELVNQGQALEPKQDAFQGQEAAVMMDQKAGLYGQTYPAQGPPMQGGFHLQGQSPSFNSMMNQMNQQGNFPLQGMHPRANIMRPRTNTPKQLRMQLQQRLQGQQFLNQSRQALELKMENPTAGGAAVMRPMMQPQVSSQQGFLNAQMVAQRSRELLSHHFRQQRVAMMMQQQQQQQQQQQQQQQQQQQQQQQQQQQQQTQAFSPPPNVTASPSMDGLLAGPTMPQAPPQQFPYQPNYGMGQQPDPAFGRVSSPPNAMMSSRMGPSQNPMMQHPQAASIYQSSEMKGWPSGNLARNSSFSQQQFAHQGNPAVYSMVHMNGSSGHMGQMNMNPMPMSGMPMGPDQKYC

Row | Compound | inhibition [1] | inhibition [2]
1 | C=CCc1cccc(/C=N/NC(=O)C[n+]2ccccc2)c1O | 24.3% (inactive) | 12.3% (inactive)
2 | C=CCN1CN(S(=O)(=O)c2cccs2)c2nc3ccccc3nc21 | -9.88% (inactive) | 7.9% (inactive)
3 | NC(=S)N/N=C\c1c(OCc2ccccc2Cl)ccc2ccccc12 | 18.1% (inactive) | 27.6% (inactive)
4 | Cc1ncoc1C(=O)NC1CCCc2c1cnn2-c1ccc(C(C)(C)C)cc1 (configuration not stated) | -0.26% (inactive) | 41.8% (active)
5 | Cc1nccc(-c2ccc(-n3cnc4ccccc43)cc2)n1 | 23.8% (inactive) | 12.4% (inactive)
6 | COc1ccc(CNS(=O)(=O)c2ccc3c(c2)N(C(C)=O)CC(C)S3)cc1 (configuration not stated) | 7.83% (inactive) | 11.6% (inactive)
7 | COc1ccc(-c2nc(CSCC(=O)NCc3ccco3)c(C)o2)cc1 | 42.1% (inactive) | -11.2% (inactive)
8 | Cc1ccc(S(=O)(=O)N2C[C@H]3C(=O)C[C@@H](c4ccccc4)N(S(=O)(=O)c4ccc(C)cc4)[C@H]3C[C@H]2c2ccccc2F)cc1 | 6.96% (inactive) | 2.52% (inactive)
9 | CC[C@H](C)Cc1cn([C@@H](CCCCNC(=O)OC(C)(C)C)C(=O)NCCCCCCCCCCC(=O)N2CCN(C(=O)OC(C)(C)C)CC2)nn1 | 17.9% (inactive) | 22.5% (inactive)
10 | Cc1ccc(Cl)cc1N1CCN(C(c2ccc(C#N)cc2)c2nnnn2C2CCCC2)CC1 (configuration not stated) | 1.29% (inactive) | 22.5% (inactive)
11 | O=C1C=CC(=O)N1CCNc1ncc(C(F)(F)F)cc1Cl | 7.05% (inactive) | -14.1% (inactive)

Reference: PubChem BioAssay
